# Data taken from the supplement of paper PMC10105736.
# Unmarked numbers belong to inactive results.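 The calls were made as follows: active = MAPPIT score above the 99th percentile of random reference set scores in the same batch; inactive = at or below it.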
# B1: Vinc (protein)
# chain: MPVFHTKTIESILDPVAQQVSRLVILHEEAEDGNAMPDLSRPVQVVSAAVANLVKVGRDTINSSDDKILRQDMPSALHRVEGASQLLEEASDMLRSDPYSGPARKKLIEGSRGILQGTSSLLLCFDESEVRKIIQECKRVLDYLAVAEVINTMEQLVQFLKDLSPCLSKVHREVGAREKELTHQVHSEILVRCLEQVKTLAPILICSMKVYIHIVEQQGRGAEEAAENRNYLAARMSDELQEIIRVLQLTTYDEDTSELDNLTVLKKLSNAISNKMEQANEWLSNPYALRGGVGEKALRQVIDNATEISERCLPQDSYPIRKLADEVTAMANTLCELRQEGKGQSPQAESLVRGIRDRMGELKSLVHQAVLGVDKAGVQQTAHTIQGRLEQAVKWLQHPEINDGGLGERAINLIVEEGRKVAEGCPGHQKAEIQQLCDEVERLKRQAAGSGPAAKQAAKQLTQKLYELKAAIQNALVNRIVQDFMDVSTPLKQFTEAVLQPEGTPGREQNFNQKSNNLQAFSDRASKTSRMVAAGGACGNKKIAEILLSSAAQVDSLTPQLISAGRIRMNYPGSKAADEHLQNLKQQYADTVLRMRTLCDQATDPADFIKTSEEHMQVYAKLCEDAIHARQPQKMVDNTSNIARLINRVLLVAKQEADNSEDPVFTERLNAAANRLERSLPAMVGDAKLVATNIADPAAAAAWKNSFQRLLGDVREVRDAIAPPQPPPLPTSLPPPIPELSALHLSNQNAERAPPRPPLPREGLAPVRPPPPETDDEDEGVFRTMPHANQPILIAARGLHQEVRQWSSKDNEIIAAAKRMAILMARLSELVLSDSRGSKRELIATAKKIAEASEDVTRLAKELARQCTDRRIRTNLLQVCERIPTIGTQLKILSTVKATMLGAQGSDEDREATEMLVGNAQNLMQSVKETVRAAEGASIKIRSDQTSNRLQWVRRQPWYQY
# B2: Vps28 (protein)
# chain: MQEQSPELYEEVKLFRNAREREKYDNMADLYAIINTIQQLEKAYIRDCITPQEYTAACSKYLVQYKVAFKQVQCDEFPSVETFVKKFRLDCPAALERIREDRPITIRDDKGNTSKCIAEIVSLFITIMDKLRLQINTMDALQPDVKDLADNMNRLSLIPEDFDAKLKVEKWLGSLNEMQASDELSEGQVRQFLFDLESAYADFNKLLHSQ
# B3: Mlp60A (protein)
# chain: MPFVPVETPKCPACGKSVYAAEERVAGGYKFHKTCFKCSMCNKALDSTNCTEHEKELFCKNCHGRKYGPKGYGFGGGAGCLSTDTGAHLNRE
# B4: Lst8 (protein)
# chain: MGDQQQLILATGGYDHTIKVWQAHTGNCIKTMRFVETSQVNALDRTPDKTRLAACGYQCIRLYDLESNCTAPVINFDGVQKNVTRLGFQEDGNWMFTAGEDHHVRIWDMIAAPPHCSRIFDCEAPVNAACLHPNQVEIAMGSQNGSVFLWDVKSERHERIVPEVDASIQDVAISPDGRYLAAANNKGNCYIWSLTSQDQKMSTLRPNRKIPAHSRYILRCKFSPDSRLLLTTSGDGTVCIWKTDDFSKWRELCIENYWVWDAAFSADSKWLFTASSDGIARLWKLQTKSSIRDYTGHTKAITALSFKDEIVGK
# B5: CG8230 (protein)
# chain: MGINVSRTADLGSNQWLQRFVGRQHIAHDDEAFWNGLLNYNIVLPENSQDQLNLDSRLEALCQSFIGNNLKTGNFGSLVTVFLEKTSELLSLSDQESNMHVWQTFNALFIIRSLVKYINETGSEFQLLQHFEAMPNAELLQAALEQQQQTPAESATIAMEATEQSAAAAVPVIVDGSKFETFIDALVNLIVVIPVKEFTYHLHLEAVNMLITLLSVHLFAQQPTDKSIVFRTVFKCQHANVLMSALLHFVARIVEVPHTMFGSSSAGSFVFGIAESLLSIFTFRKQPDILKAGQAAGGGELSQRFRTHYPLANQSLLLILILTNHCTAQDNAYRTSLFSCADSKDSPKQGAVSFQIDFSAVYETLCTIVTIDQATLLLYLLLHRNERFYRFVMQQQDLEQLVIPILQTLYNAPDSNSHHIYMSLIVLLILSEDEGFNKNVHTIMLKNITWYTERTISEISLGGILILIVIRTIQYNMLKMRDKYLHTNCLAALANMSGHFRALHPYVAQRLVSLFETLARKHTRLDAQLKEPADSAVFVNVSTTPEDMLQDLSVLEEVLRMVLEILNSCLTNQLVYCPNLVYTLLYKRSVFEGFRSHHAFQDVIQNIDMVVGFFSSRLQRVQEQRGELGVNEVLEVISKGASQWSSDRLRKFPDLKFKYVEEDAPEEFFIPYVWTLVCKYGCVHFSSESIKSVTTDIAC
# B6: CG4511 (protein)
# chain: MANILENQLFTAAKTIEQQLDQQLDRLDNLDSDDLKVLREQRLREMKDLNNKKQEWLRNGHGTYTELADEKEFFEMSKKSPNIVCHFYRDSTERCKIVDMHLKILAAKHVEAKFCKVNAEKTPFLTQRLRIKVIPTIALVKDSKTKDFIVGFTDLGNCDDFATEMLEWRIAHSGAIDYKGDLMQPPDVKRKPFINRPQKTIRGGYDSDDSDIDLDD
# B7: Ns1 (protein)
# chain: MALKRLKTKKSKRLTGRLKHKIEKKVRDHNKKERRAAKKNPKKGSKKQKLIQIPNICPFKDDILKEVEEAKQRQEAERLARREAFKAEREQNKFKTLESMVEDADMRSTVHGIMHENDAQDQDEKKYKNAVTKEQSLKQYFKEFRKVIENADVVLEVVDARDPLGTRCNEVERAVRGAPGNKRLVLVLNKADLVPRENLNNWIKYFRRSGPVTAFKASTQDQANRLGRRKLREMKTEKAMQGSVCIGAELLMSMLGNYCRNKGIKTSIRVGVVGIPNVGKSSIINSLTRGRSCMVGSTPGVTKSMQEVELDSKIKLIDCPGIVFTSGGENSHAVLKNAQRVGDVKDPFTIAESVLKRASKEYFCTMYDITNYDTFEEFFAKKAARMGKFLKKGVPDVVAAARSVLNDWNTGKIKYCTQPPEVQEGQSVHISASIVHSEAREFDVENFESMETEILEHCAVKTDDIMEITSTGPLEIRQPREEAEPADKITASLVIDEKEKPAKGRKRKLDEEKEKVDPSLLLEENQSLNKGIKQMQKLKKKQNVRNEKKISKITDVLDSFSLGPSSSKAEKYDFDEDYVIE
# B8: CG7218 (protein)
# chain: MNATLNSAGGKRQLRFRGDVTGSRVEELHHQQQEEQKQKAPLAQDDVAATPTATPAAGSAQQRLQSGTAETCTNTFYDFFKVEMTRGYMLEHDEERYSARRQKIYSFMRIPRDLERFMVYGIMQCADSFLYIHTFLPVRFVMAVWALVSRTVARIFRLRSSGQRLLSPAEICDLLKGVIWMTVTLIMLLVDTNRVYHIIKSQSIIKLYIFYNMLEVGDRLLSAFGQDTIDALFWTATEPKNSKREHFGVLTHVLFTLIYVFLHSGLIMFQATCLNVAVNSNNKGLLTIMISNNFVELKGSVFKKFDKNNLFQLTCSDVRERFHLSVLLFIVVIQTMKEFDWSITQFCVMLPDCFAVLFTEILIDWVKHAFITRFNELPESIYREYTTSLAYDMTQTRQKHAFSDHSDLVARRMGFIPFPLAVVLIKAIYTAVSFENLAAWLLFLLAYLFAMGLRICLTICALGKACKLMKEHQTERNSSTPSSMTNVPVIGAAAPVSAAATGGQNHNNNNNNNNNSISIGSKPAQVTTLLTPPSAGHLDVSKNFSRTSIASTSTPKKAVSEQELDVTNSLELGATALFSNSDVDLDDVCLNEQVTNTNTSSAVQEVYQEQDLVRSQPDLMLLNNSGDGVTSAKAKKATQRLPKRTHKRSESEPGMPSMVEKGGAAGIAGGNQTTQL
# B9: TER94 (protein)
# chain: MADSKGEDLATAILKRKDRPNRLIVEEAQNDDNSVVSLSQAKMDELQLFRGDTVILKGKRRKETVCIVLSDDTCPDEKIRMNRVVRNNLCVHLSDVVSVQSCPDVKYGKRVRILPIDESTEGVTGNLFEIYLKPYFLEAYRPIHMGDNFIVRAAMRPIEFKVVLTDPEPYCIVAPETVIFCDGDPIKREEEEESLNAVGYDDIGGCRKQLAQIKEMVELPLRHPSLFKAIGVKPPRGILMYGPPGTGKTLIARAVANETGAFFFLINGPEIMSKLAGESESNLRKAFEEAEKNSPAIIFIDEIDAIAPKRDKTHGEVERRIVSQLLTLMDGMKKSSHLIVMAATNRPNSIDPALRRFGRFDREIDIGIPDATGRLEVLRIHTKNMKLHDDVDLEQIAAESHGHVGADLASLCSEAALQQIREKMDLIDLEDDKIDAEVLASLAVTMENFRYAMTKSSPSALRETVVEVPNTTWTDIGGLESVKKELQELVQYPVEHPDKFLKFGMQPSRGVLFYGPPGCGKTLLAKAIANECQANFISVKGPELLTMWFGESEANVRDIFDKARSAAPCVLFFDELDSIAKARGGNVGDAGGAADRVINQILTEMDGMGAKKNVFIIGATNRPDIIDPAILRPGRLDQLIYIPLPDDKSREAILKANLRKSPLAKEVDLTYIAKVTQGFSGADLTEICQRACKLAIRQAIEAEIRREKERAENQNSAMDMDEDDPVPEITSAHFEEAMKFARRSVSDNDIRKYEMFAQTLQQSRGFGQNFRFPGQTGNTSGSGNNLPVNSPGDNGDDDLYS
# B10: IM18 (protein)
# chain: MKLIALCCLLLLGLLGFLAAPGVASPSRHTGPGNGSGSGAGSGNPFRSPSSQQRPLYYDAPIGKPSKTMYA
# B11: AnxB11 (protein)
# chain: MYPFGSGMPSHPPTSTNHHEPPRAPFGAGWVPPMQQNSPYPPPSQPHPHSQPSSQMHPQQHQQYPGGAPAPYPPMSAPYPSAAPSYPPYPTSNPYPAQYAPPAHNHYQQPSVSNSPYPADRGYTPAMTAGYDAGYGYGNGQGHGQGHGHGQGHGHGHGQGHEYGHGYGQGYGHGQGHGNGQGHAHRSLPAHREGTPTVVPAANFDAVKDAHDLRKAMKGFGTDEDALINIICRRSNEQRQEIQRQFKTHFGKDLIEDIKSETSGNFEKLLVGLLRPIVDYYCAELNDAMAGLGTDEEVLIEILCTLSNMEINTIKNQYLRLYGAHLESELKSETSGNFKRLLTSLCTAARDESGRVDPVAAKNDARELLKAGELRVGTDESMFNMILCQRNYQQLKLIFQEYEGMTGHSLEKAIKKEFSGDVMEGLIAIYRCVTNKAEYFASRLHKAMAGIGTNDTQLIRVIITRSEIDMTDIKVAFERLYGKSLKSWIKGDTSGHYKHALYALVGEQRSS
# Columns and labels:
# Test in all cases: MAPPIT interaction score (arbitrary units); higher = stronger binary interaction signal, active = hit call of the paper
# [1] = target: CAP; settings: MAPPIT configuration: N-N
# [2] = target: Fkbp12; settings: MAPPIT configuration: N-N; pair source set: Curagen_low_conf
# [3] = target: ND-75; settings: MAPPIT configuration: N-N; pair source set: Curagen_low_conf
# [4] = target: Pax; settings: MAPPIT configuration: N-N; pair source set: screen_2
# [5] = target: vlc; settings: MAPPIT configuration: N-C; pair source set: screen_3
# [6] = target: CASK; settings: MAPPIT configuration: N-C; pair source set: screen_4
# [7] = target: CG30324; settings: MAPPIT configuration: N-C; pair source set: screen_4
# [8] = target: stck; settings: MAPPIT configuration: N-C; pair source set: screen_3
# [9] = target: CCT3; settings: MAPPIT configuration: N-N; pair source set: DPIM
# [10] = target: CCT6; settings: MAPPIT configuration: N-N; pair source set: DPIM
# [11] = target: Spt7; settings: MAPPIT configuration: N-N; pair source set: Curagen_high_conf
# [12] = target: CCT7; settings: MAPPIT configuration: N-N; pair source set: DPIM
# [13] = target: CG10013; settings: MAPPIT configuration: N-N; pair source set: DPIM
# [14] = target: CG10026; settings: MAPPIT configuration: N-N; pair source set: Finley_Y2H
# [15] = target: CG10336; settings: MAPPIT configuration: N-C; pair source set: screen_3
# [16] = target: Gint3; settings: MAPPIT configuration: N-N; pair source set: Lit-BM-16
# [17] = target: ZnT63C; settings: MAPPIT configuration: N-N; pair source set: DPIM
# [18] = target: CG10444; settings: MAPPIT configuration: N-C; pair source set: screen_3
# [19] = target: CG10465; settings: MAPPIT configuration: N-N; pair source set: Curagen_high_conf
# 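Also: HEK293T cells with Epo stimulation, STAT-responsive firefly luciferase reporter, fold induction versus unstimulated cells divided by the larger fold induction of two negative controls lacking either bait or prey.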
binder,measurement,setting,value
B1,MAPPIT interaction score,[1]; pair source set: Lit-BM-16,2.34
same,MAPPIT interaction score,[2],0.498
same,MAPPIT interaction score,[3],-0.456
same,MAPPIT interaction score,[4],5.44 (active)
B2,MAPPIT interaction score,[1]; pair source set: screen_1,1.33
same,MAPPIT interaction score,[5],1.09
B3,MAPPIT interaction score,[6],1.2
same,MAPPIT interaction score,[7],3.25
same,MAPPIT interaction score,[8],4.22 (active)
B4,MAPPIT interaction score,[9],0.335
B5,MAPPIT interaction score,[10],3.15 (active)
same,MAPPIT interaction score,[11],-0.0669
B6,MAPPIT interaction score,[12],0.524
B7,MAPPIT interaction score,[13],-0.155
B8,MAPPIT interaction score,[14],1.47
B9,MAPPIT interaction score,[15],2.12
same,MAPPIT interaction score,[16],1.48
same,MAPPIT interaction score,[17],-0.374
B10,MAPPIT interaction score,[18],0.79
B11,MAPPIT interaction score,[19],0.12
